This note sets out measurements from PubChem BioAssay.

Assay [1] is described as follows: anti-His antibody binders, primary screen, artefact control for SMM control protein annotation, biochemical, small-molecule microarray, 635 nm fluorescence (AID 1128).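 Further: score merges feature fluorescence with signal-to-noise for each printed compound spot.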 The note with it: anti-His Alexa647 antibody binding, higher = more signal.
The test system of assay [2] is Human papillomavirus type 1a E7 protein (residues 1-88). Kind of assay: HPV1a E7 small-molecule binders, primary screen, biochemical, small-molecule microarray, residues 1-88, 635 nm (AID 1129). The note with it: small-molecule microarray binding, fluorescence 635 nm; higher = more signal.
Assay [3] has as its target Focal adhesion kinase 1 (Homo sapiens) (UniProt Q05397). In words: small-molecule microarray binders of FAK, primary screen, biochemical, 635/667 nm fluorescence, BSA, DTT (AID 1130).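 Further: composite of spot emission at 667 nm and signal to noise over triplicate slides.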 To be noted: PTK2 binding, 635 nm fluorescence, higher = more signal.
In assay [4] the test system is Fibrinogen (Alexa647-labelled). In words: fibrinogen binders on compound microarrays, profiling panel, artefact control for SMM control-protein annotation, biochemical, small-molecule microarray, 635/667 nm fluorescence (AID 1131).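 Further: z-score merges 667 nm fluorescence with per-spot signal-to-noise over triplicate slides.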 The note with it: fibrinogen-A647 binding fluorescence, higher = more signal.
Assay [5] has as its target Follistatin (Homo sapiens) (UniProt P19883). Kind of assay: follistatin binders on small-molecule microarrays, primary screen, biochemical, small-molecule microarray, 635/667 nm fluorescence (AID 1132). To be noted: FST binding, 635 nm fluorescence, higher = more signal.
The target in assay [6] is Fibroblast growth factor 2 (Homo sapiens) (UniProt P09038). In words: FGF2 binders on small-molecule microarrays, primary screen, biochemical, small-molecule microarray, 635/667 nm fluorescence (AID 1133). To be noted: small-molecule microarray binding, FGF2, fluorescence 635/667; higher = more signal.
Fibroblast growth factor 2 (Homo sapiens), sequence (P09038 whole entry, looked up): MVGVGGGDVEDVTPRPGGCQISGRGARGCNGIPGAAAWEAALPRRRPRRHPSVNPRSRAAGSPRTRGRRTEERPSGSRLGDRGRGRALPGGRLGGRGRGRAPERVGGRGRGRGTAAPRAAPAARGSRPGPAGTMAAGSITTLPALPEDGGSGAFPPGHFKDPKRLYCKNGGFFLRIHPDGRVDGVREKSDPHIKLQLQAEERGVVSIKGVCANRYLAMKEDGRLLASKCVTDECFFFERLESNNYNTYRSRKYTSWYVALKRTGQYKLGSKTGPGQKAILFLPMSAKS
A short description of assay [7]: mitochondrial membrane potential change in A549 cells, profiling panel, cell-based, JC-1 fluorescence, basal, 24 h, 100 nL (AID 1138).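 Further: A549 lung adenocarcinoma cells under basal conditions with no added stimulus; test concentration not given here.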 To be noted: higher = more signal.
For the next assay, the system named is Lefty1. Kind of assay: Lefty1 binders on small-molecule microarrays, primary screen, biochemical, small-molecule microarray, 635/667 nm fluorescence (AID 1139). To be noted: small-molecule microarray binding, fluorescence 635/667; higher = more signal.
Assay [8] concerns wheat germ agglutinin (Triticum aestivum), Alexa647-labelled. In words: wheat germ agglutinin binders on compound microarrays, profiling panel, artefact control for SMM control-protein annotation, biochemical, small-molecule microarray, 635/667 nm fluorescence (AID 1140).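 Further: score merges 667 nm feature emission with signal to noise over triplicate slides.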 The note with it: WGA-A647 binding, 635 nm fluorescence, higher = more signal.
Assay [9] concerns the target Luciferin 4-monooxygenase (Photinus pyralis) (UniProt P08659). Kind of assay: firefly luciferase enzyme inhibitors, primary screen, biochemical, luminescence, purified enzyme, 2006 set (AID 1141).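 Further: cell-free assay with purified firefly luciferase at 100 ng per well in PBS; test concentration not given here.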 To be noted: SteadyGlo luminescence, 30 min, higher = more signal, called active from +8 up or from −8 down.
Assay [10] has as its system Wnt5a (protein binding on small-molecule microarray). Kind of assay: Wnt5a binders on small-molecule microarray, primary screen, biophysical, 635/667 nm fluorescence (AID 1142).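 Further: fluorescence read at 667 nm with signal to noise per printed feature.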 The note with it: 635 nm fluorescence, higher = more signal.
A short description of assay [11]: cell viability in Huh7 cells, primary screen, cytotoxicity control for HCV replication inhibitor project, CellTiter-Glo luminescence, basal, 48 h (AID 1143).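 Further: Huh7 hepatoma cells carrying a hepatitis C replication reporter with no stimulus; test concentration not given here.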 The note with it: Huh7 HCV replicon, higher = more signal, called active from +8 up or from −8 down. A general note: ATP-based viability assays read luminescence as a measure of living cells.
Assay [12] in a line: P. aeruginosa biofilm formation inhibitors, primary screen, PAO1 strain, BacTiter-Glo luminescence, LB-PBS (AID 1144). The note with it: 12 h, higher = more signal.
Assay [13] can be described thus: CREB reporter modulators without forskolin, primary screen, cell-based, PC12, CRE-LacZ reporter, unstimulated (AID 1145). To be noted: no forskolin, luminescence, 4.5 h, higher = more signal, called active from +8 up or from −8 down.
Assay [14] is described as follows: CREB reporter modulators under forskolin, primary screen, cell-based, PC12, CRE-LacZ reporter, forskolin-stimulated (AID 1146).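 Further: PC12 cells with 6xCRE LacZ reporter stimulated by forskolin 10 µM; beta-galactosidase reporter signal reflecting CREB driven transcription.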 The note with it: luminescence, 4.5 h, higher = more signal, called active from +8 up or from −8 down.
Assay [15] concerns the target Streptavidin (Streptomyces avidinii) (UniProt P22629). In words: streptavidin binders on small-molecule microarray, primary screen, artefact control for SMM compound annotation, biophysical, 635/667 nm fluorescence (AID 1147).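 Further: signal reflects streptavidin binding to arrayed compounds as a control protein.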 The note with it: streptavidin binding, higher = more signal.
Assay [16] is described as follows: small-molecule binders of probe aInhba, primary screen, biochemical, small-molecule microarray, 635/667 nm fluorescence (AID 1148).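 Further: score merges 667nm spot fluorescence with signal-to-noise for antibody binding to printed compounds.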 To be noted: higher = more signal.
Assay [17] addresses Torsin-1A (Homo sapiens) (UniProt O14656). Kind of assay: torsin A binders from cell lysate, primary screen, small-molecule microarray, wild-type, 635/667 nm (AID 1149). To be noted: COS7 hTOR1A-WT lysate, 635 nm fluorescence, higher = more signal.
For assay [18] the target is unchanged. In words: small-molecule binders of mutant TOR1A in lysate, primary screen, cell lysate, small-molecule microarray, COS7 lysate, 635/667 nm fluorescence (AID 1150).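 Further: score pools 667 nm emission and signal to noise measuring lysate protein binding.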 The note with it: COS7 hTOR1A mutant lysate, 635 nm fluorescence, higher = more signal.
The test system of assay [19] is Sonic hedgehog protein (Shh). In words: small-molecule binders of Shh protein, primary screen, biochemical, small-molecule microarray, 635/667 nm fluorescence (AID 1151).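 Further: Shh protein binding to compounds spotted on small-molecule microarray slides; score combines spot fluorescence intensity with signal-to-noise across triplicate slides.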 To be noted: small-molecule microarray binding, 635 nm fluorescence; higher = more signal.

“And” between values parts separate entries of the source, which are not always exact repeats. Identical values can stand only once. More than one record can exist for a structure, and the calls need not agree. The source made the active and inactive calls. Unless noted, how the calls were made is not given here.

Follistatin (Homo sapiens), sequence (P19883 whole entry, looked up): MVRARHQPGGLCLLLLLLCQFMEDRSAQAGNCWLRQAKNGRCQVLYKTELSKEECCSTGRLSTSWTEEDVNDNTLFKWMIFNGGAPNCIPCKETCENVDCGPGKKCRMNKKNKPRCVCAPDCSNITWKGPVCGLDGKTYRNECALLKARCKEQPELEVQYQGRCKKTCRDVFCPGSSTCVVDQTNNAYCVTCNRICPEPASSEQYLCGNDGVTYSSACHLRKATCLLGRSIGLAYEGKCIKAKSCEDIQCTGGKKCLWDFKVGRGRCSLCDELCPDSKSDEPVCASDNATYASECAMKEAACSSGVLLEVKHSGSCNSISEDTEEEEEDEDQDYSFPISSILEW
Focal adhesion kinase 1 (Homo sapiens), sequence (Q05397 whole entry, looked up): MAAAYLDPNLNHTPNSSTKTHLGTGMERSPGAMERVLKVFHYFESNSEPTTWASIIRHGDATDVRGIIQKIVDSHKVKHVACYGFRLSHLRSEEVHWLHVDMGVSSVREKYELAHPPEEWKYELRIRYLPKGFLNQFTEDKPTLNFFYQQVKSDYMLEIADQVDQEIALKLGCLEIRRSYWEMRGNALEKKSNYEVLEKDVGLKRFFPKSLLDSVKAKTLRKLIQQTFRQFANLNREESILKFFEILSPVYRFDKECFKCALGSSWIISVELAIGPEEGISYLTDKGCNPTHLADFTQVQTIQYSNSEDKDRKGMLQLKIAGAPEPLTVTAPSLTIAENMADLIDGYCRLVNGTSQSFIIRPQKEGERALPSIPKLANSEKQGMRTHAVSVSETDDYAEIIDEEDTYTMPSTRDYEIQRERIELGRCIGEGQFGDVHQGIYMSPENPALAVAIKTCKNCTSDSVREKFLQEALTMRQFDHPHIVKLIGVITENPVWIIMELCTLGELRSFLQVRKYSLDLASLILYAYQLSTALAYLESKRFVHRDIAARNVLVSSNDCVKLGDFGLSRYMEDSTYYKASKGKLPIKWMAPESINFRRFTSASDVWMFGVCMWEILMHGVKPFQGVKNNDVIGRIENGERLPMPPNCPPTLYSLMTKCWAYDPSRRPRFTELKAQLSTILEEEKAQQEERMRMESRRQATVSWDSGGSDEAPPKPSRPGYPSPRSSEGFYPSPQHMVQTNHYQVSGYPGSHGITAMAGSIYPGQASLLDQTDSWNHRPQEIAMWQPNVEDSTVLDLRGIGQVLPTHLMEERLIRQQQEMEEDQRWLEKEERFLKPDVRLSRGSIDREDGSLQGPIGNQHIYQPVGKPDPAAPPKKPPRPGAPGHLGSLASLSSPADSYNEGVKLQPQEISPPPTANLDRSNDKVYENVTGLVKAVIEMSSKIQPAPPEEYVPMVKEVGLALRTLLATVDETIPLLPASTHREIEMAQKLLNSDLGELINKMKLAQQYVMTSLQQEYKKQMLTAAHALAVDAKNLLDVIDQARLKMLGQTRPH
Torsin-1A (Homo sapiens), sequence (O14656 whole entry, looked up): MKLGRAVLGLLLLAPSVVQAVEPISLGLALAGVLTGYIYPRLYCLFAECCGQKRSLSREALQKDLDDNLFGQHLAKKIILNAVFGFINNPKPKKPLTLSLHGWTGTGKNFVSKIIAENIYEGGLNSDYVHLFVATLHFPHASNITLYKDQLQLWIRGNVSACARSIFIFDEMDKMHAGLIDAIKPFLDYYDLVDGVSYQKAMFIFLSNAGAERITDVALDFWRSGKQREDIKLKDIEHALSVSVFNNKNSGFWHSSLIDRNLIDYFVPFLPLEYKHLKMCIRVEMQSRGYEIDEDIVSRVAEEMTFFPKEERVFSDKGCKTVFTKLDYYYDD
Streptavidin (Streptomyces avidinii), sequence (P22629 whole entry, looked up): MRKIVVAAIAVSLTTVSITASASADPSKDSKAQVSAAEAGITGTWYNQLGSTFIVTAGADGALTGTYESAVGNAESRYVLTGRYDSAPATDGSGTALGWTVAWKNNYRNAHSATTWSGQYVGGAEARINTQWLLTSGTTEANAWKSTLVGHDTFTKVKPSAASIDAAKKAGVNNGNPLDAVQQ
Luciferin 4-monooxygenase (Photinus pyralis), sequence (P08659 whole entry, looked up): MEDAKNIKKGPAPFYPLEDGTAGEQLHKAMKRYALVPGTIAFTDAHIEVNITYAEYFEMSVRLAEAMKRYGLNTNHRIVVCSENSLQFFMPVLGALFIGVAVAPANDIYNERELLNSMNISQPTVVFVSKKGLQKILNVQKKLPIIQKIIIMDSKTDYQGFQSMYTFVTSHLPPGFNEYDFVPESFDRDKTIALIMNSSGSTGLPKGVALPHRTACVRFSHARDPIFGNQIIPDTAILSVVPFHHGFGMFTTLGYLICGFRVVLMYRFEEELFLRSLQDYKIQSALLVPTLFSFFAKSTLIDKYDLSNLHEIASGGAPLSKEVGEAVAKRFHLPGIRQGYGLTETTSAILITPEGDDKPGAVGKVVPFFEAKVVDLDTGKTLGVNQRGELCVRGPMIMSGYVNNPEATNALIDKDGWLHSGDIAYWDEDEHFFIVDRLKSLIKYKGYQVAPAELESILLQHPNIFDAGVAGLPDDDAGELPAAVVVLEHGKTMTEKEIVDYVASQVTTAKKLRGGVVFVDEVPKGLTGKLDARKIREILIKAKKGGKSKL

In the case of `COC(=O)[C@@]1(Cc2ccccc2)[C@H]2c3cc(C(=O)N(C)C)n(Cc4ccc(C)c(F)c4F)c3C[C@H]2CN1C(=O)c1ccccc1`, the composite z-score was 1.95 and 1.06 in assay [1]; 1.24 and 1.25 in assay [2]; 0.73 and 1.04 in assay [3]; 0.966 and 1.01 in assay [4]; 0.096 and 1.26 in assay [5]; -0.824 and -0.149 in assay [6]. Moreover, the composite z-score with Lefty1 is -0.587 and 0.642; in assay [8], 0.899 and 1.03; in [10] it was 0.0409 and 1.51; in [15] it was 0.367 and 1.93; in assay [16], 0.122 and 0.787; with Torsin-1A (Homo sapiens) [17], 0.399 and 0.7. Further, the composite z-score with Torsin-1A (Homo sapiens) [18] is 0.272 and 0.365; in [19], -0.678 and -0.165. For the same compound, the z-score in assay [7] is -1.17 and -1.14; in assay [9] it was -1.27 (inactive) and 0.773 (inactive); in assay [11] it was -4.98 (inactive) and -3.53 (inactive); in assay [12], -0.796 (inactive) and 0.655 (inactive); in [13] it was 31.5 (active) and 0.972 (inactive); in assay [14], 202 (active) and 0.38 (inactive).

Turning to `CO[C@@H]1COC(=O)CC=C[C@H](C)[C@@H](NS(=O)(=O)c2ccc(C)cc2)COC(=O)CC=C[C@@H]1C`, the composite z-score in [1] is 0.395 and -0.145; in [2] it was 0.214 and -0.651; in assay [3] it was -0.0379 and -0.578; in [4] it was 0.0363 and -2.26; in [5] it was 0.407 and 1.42; in [6] it was 1.16 and 1.17. Moreover, the composite z-score with Lefty1 is 1.32 and 0.9; in assay [8], 0.216 and -0.0758; in assay [10], 0.123 and 0.0913; in assay [15], 0.167 and 0.162; in assay [16] it was -0.159 and -0.179; in the assay with Torsin-1A (Homo sapiens) [17], 0.318 and 2.3. In addition, the composite z-score with Torsin-1A (Homo sapiens) [18] is 0.505 and 1.55; in assay [19], 1.43 and 2.1. Also, the z-score was 1.66 and -1.16 in assay [7]; -0.439 (inactive) and 1.32 (inactive) in [9]; -0.142 (inactive) and -0.867 (inactive) in [11]; -0.675 (inactive) and -1.19 (inactive) in assay [12]; -0.743 (inactive) and 0.42 (inactive) in [13]; -0.881 (inactive) and 0.764 (inactive) in [14].

As for `C=CCN(CCCC)C(=O)C(c1cccs1)N(CCOCCO)C(=O)/C=C\C(=O)O` (stereo not given), the composite z-score in assay [1] is -0.542 and 1.17; in [2] it was -1.01 and 0.222; in [3], -0.552 and 0.468; in assay [4] it was -2.44 and -1.32; in assay [5], -1.31 and -0.249; in assay [6], -1.01 and -0.379. Moreover, the composite z-score is -0.727 and -0.409 with Lefty1; -0.667 and -0.193 in [8]; -0.582 and -0.146 in assay [10]; -0.915 and -0.578 in [15]; -0.0313 and -0.0791 in [16]; -0.289 and 0.536 with Torsin-1A (Homo sapiens) [17]. Moreover, the composite z-score with Torsin-1A (Homo sapiens) [18] was 1.73 and -0.144; in assay [19], -0.127 and -0.197. In addition, the z-score in [7] was 0.0562 and 0.567; in assay [9], -0.417 (inactive) and -0.714 (inactive); in [11], -0.259 (inactive) and -0.0074 (inactive); in assay [12], -0.801 (inactive) and -0.86 (inactive); in [13], -0.891 (inactive) and 0.0564 (inactive); in [14], -0.43 (inactive) and -0.359 (inactive).

With `O=C1[C@H]2[C@H]3[C@H](O)[C@H](O)CC(=NOCc4ccccc4)[C@H]3CC[C@H]2C(=O)N1Cc1ccccc1`, the composite z-score in assay [1] was 0.17; in [2], -0.137; in [3] it was -0.0933; in [4] it was -0.908; in [5], 0.659; in assay [6], 0.327. For the same compound, the composite z-score is 0.374 with Lefty1; 0.0116 in assay [8]; 0.0003 in [10]; 0.725 in [15]; -0.257 in assay [16]; 0.119 in the assay with Torsin-1A (Homo sapiens) [17]. For the same compound, the composite z-score is 0.358 in the assay with Torsin-1A (Homo sapiens) [18] and 0.659 in assay [19]. Further, the z-score is -0.901 in assay [7]; 0.983 (inactive) in assay [9]; -5.42 (inactive) in assay [11]; -0.788 (inactive) in assay [12]; 0.796 (inactive) in assay [13]; 0.888 (inactive) in assay [14].
